Source: PubChem
Only some compounds are listed: those with a hit (about 3.8% of all), similar ones and a draw of the others.
A549 viability = A549 cytotoxicity, counter-screen for Nrf2 inhibitors | AID 504648 | A549 ARE-Fluc cells, CellTiter-Fluor viability, 18-24 h | Potency, µM (doses to about 46 µM), for the others: at the highest dose activity change, negative = cytotoxicity, most hits filed as inhibitors | 390,000 tested, 0.16% active; note: % is set by controls: 0 for no effect and ±100 for the full control effect
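A549 ARE_Fluc cells in 5% FBS OPTI-MEM were exposed to compounds in concentration-response for 18-24 h at 37 deg C. Viability was read by CellTiter-Fluor fluorescence (Ex 405/Em 525) after 30 min, before the luciferase read.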
TGFb inhibitor = inhibitors of TGF-b signaling | HepG2 CAGA-GFP TGF-b/SMAD3 reporter, GFP fluorescence, 18 h; TGF-beta stimulated, 500 pg/mL final | 410,000 tested, 1.2% active | Potency, µM (doses to about 46.1 µM), for the others: at the top dose activity, negative = inhibition, actives largely listed as inhibitors | AID 588855; note: % is set by controls: 0 for no effect and ±100 for the full control effect; nearly all actives have a fitted effect of over 65% in size
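HEPG2 CAGA-GFP, 1000 cells/well; 2 h settle, 37 C; cpd via pin tool; TGF-b 500 pg/mL final; 18 h, 37 C; GFP imaging ex488/em500-530; %Activity normalised to -TGF-b and +DMSO controls; CRC fit, curve class.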
S2 tox = viability counter-screen for ATXN expression inhibitors. Potency, µM (doses to about 56.7 µM), usual class: cytotoxic. S2 cells (HEK-293 line with an ATXN2-luciferase reporter) viability, CellTiter-Fluor protease fluorescence, 24 h. 400,000 tested, 0.49% active; note: nearly all actives have a fitted effect of over 40% in size
Nrf2 block = Nrf2 pathway inhibition; Potency, µM (top dose mostly 46 µM), for the others: top-dose activity change, negative = inhibition, most hits filed as inhibitors; 360,000 tested, 2.1% active; A549 ARE-Fluc reporter, luciferase luminescence, 18-24 h; AID 504444; note: % is set by controls: 0 for no effect and ±100 for the full control effect; nearly all actives have a fitted effect of over 60% in size
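Cells were seeded and rested 2 h, then exposed to compounds for 18-24 h. CellTiter-Fluor was read first as a viability measure. BugLite was added 15 min before the final luminescent read of ARE-luciferase activity in A549 cells.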
HepG2 tox-1 = HepG2 cytotoxicity, counter-screen for TGF-b inhibitors. HepG2 CAGA-GFP viability, ATP luminescence, 18 h. Potency, µM (series often up to 46.1 µM), for the others: at the highest dose activity change, negative = cytotoxicity, most hits filed as cytotoxic. 410,000 tested, 0.76% active
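HepG2 CAGA-GFP cells (1000/well, DMEM with 1% FBS) received compound, then TGF-beta at 500 pg/mL final, and were incubated 18 hours at 37 degrees C. Viability was read by CellTiter-Glo luminescence. Media-only wells were set as complete cell-killing and DMSO as no toxicity.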
ATXN2 expr inh = inhibitors of ATXN2 expression | HEK-293 ATXN2-luciferase reporter, luminescence, 24 h | Potency, µM (titrated, usually from 57 µM), inactives show at the top dose activity change, negative = inhibition, most hits filed as inhibitors | 360,000 tested, 0.72% active | AID 1745845; note: % is set by controls: 0 for no effect and ±100 for the full control effect; nearly all actives have a fitted effect of over 55% in size
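ATXN2-luciferase reporter cells (luciferase flanked by upstream and downstream ATXN2 gene portions) were treated 24 h at 37 °C with compounds at up to 57 uM. SteadyGlo luminescence gave expression; GF-AFC fluorescence gave viability.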
TGFb CAGA inh = TGF-b pathway inhibition, cherry-pick retest; shares compounds with TGFb inhibitor; HepG2 CAGA-GFP TGF-b reporter, GFP fluorescence, 18 h; cells stimulated with TGF-beta, 500 pg/mL; Potency, µM (titrated, usually from 46.1 µM), for inactives: at the highest dose activity, negative = inhibition, hits mostly inhibitors; 1,600 tested, 63% active; AID 720534; note: % is set by controls: 0 for no effect and ±100 for the full control effect; nearly all actives have a fitted effect of over 65% in size
HepG2 tox-2 = counter-screen for TGF-b inhibitors: cytotoxicity in HepG2 cells; shares compounds with TGFb inhibitor; HepG2 CAGA-GFP viability, ATP luminescence, 18 h; cells stimulated with TGF-beta, 500 pg/mL; Potency, µM (highest dose often 46.1 µM), for inactives: top-dose activity, negative = cytotoxicity, hits mostly inhibitors; 1,600 tested, 27% active; AID 720535; note: % is set by controls: 0 for no effect and ±100 for the full control effect; nearly all actives have a fitted effect of over 70% in size
TGFb CCL64 inh = blocks TGF-b signaling in CCL64 reporter cells | shares compounds with TGFb inhibitor | CCL64 CAGA-GFP reporter, TGF-b stimulated, GFP fluorescence, 18 h | Potency, µM (series often up to 46.1 µM), without a hit: at the top dose activity, negative = inhibition, usual class: inhibitors | 1,600 tested, 41% active | AID 720536; note: nearly all actives have a fitted effect of over 65% in size
COP TGFb inh = validation of TGF-b inhibitors in HepG2 COP promoter reporter; shares compounds with TGFb inhibitor; HepG2 COP-GFP TGF-b reporter, GFP fluorescence, 18 h; cells stimulated by added recombinant TGF-beta; Potency, µM (titrated, usually from 46.1 µM), inactives show at the top dose activity, negative = inhibition, most hits filed as inhibitors; 1,600 tested, 3% active; note: nearly all actives have a fitted effect of over 70% in size
An asterisk follows results filed as active; i = inactive; u = inconclusive; x = not tested or not shown; [ ] = dose if it differs, or a comment. Calls come from the whole dose curve; as a rule, active = well fitted curve in the direction sought with a large enough effect; inconclusive = small, poorly fitted or top-dose-only effect, or another doubt; inactive = no such curve, though single readings can be large; an effect the other way counts as inactive or inconclusive. Potency is the fitted concentration of half-maximal effect.

SMILES | A549 viability | TGFb inhibitor | S2 tox | Nrf2 block | HepG2 tox-1 | ATXN2 expr inh | TGFb CAGA inh | HepG2 tox-2 | TGFb CCL64 inh | COP TGFb inh
CCC(c1nnnn1-c1ccc(OC)cc1)N1CCC(n2c(=O)[nH]c3ccccc32)CC1 (configuration not stated) | x | 2.6% | i | x | 2.4% | -3.8% | x | x | x | x
Cc1[nH]c2ccc(OC(F)(F)F)cc2c1CCNCc1ccc(Cl)cc1 | 16.1% | 10µM* | u | 2.9% | 11.2µM* | 20µM* | u | u | u | u
COc1ccc(OCC(=O)Nc2ccc(Cl)cc2C(=O)c2ccccc2)cc1 | -13.3% | 6.3% | i | u | -12.7% | -8.0% | x | x | x | x
CC(=NCCc1c[nH]c2ccccc12)c1c(O)n(Cc2ccccc2)c(=O)[nH]c1=O | -6.4% | 11.2µM* | i | u | 31.2% | u | 20.6µM* | -27.8% | u | -4.2%
CCCc1nc2ccc(Br)cc2c(=O)n1-c1ccc([N+](=O)[O-])c(C(F)(F)F)c1 | -23.4% | 7.08µM* | i | 20.6µM* | -30.7% | -35.2% | u | -26.7% | u | -0.6%
O=c1oc2ccccc2c(O)c1C(CC(O)c1ccc(-c2ccc(Br)cc2)cc1)c1ccccc1 (configuration not stated) | x | x | i | x | x | 8.9% | x | x | x | x
NC(=Nc1ccccc1)Nc1ccccc1 | -0.6% | 8.91µM* | u | -2.9% | -7.7% | 8.3% | 9.2µM* | u | u | 43.6%
O=c1[nH]c2ccccc2n1C1CCN(C(c2cccs2)c2nnnn2Cc2ccccc2)CC1 (configuration not stated) | x | u | x | x | -31.3% | u | x | x | x | x
CCOC(=O)c1cnc(SCc2ccc(Cl)c(Cl)c2)nc1N1CC1 | -24.5% | 0.0% | u | -23.1% | -21.1% | -28.1% | x | x | x | x
COc1ccc(-n2nnnc2C(CCc2ccccc2)N2CCC(n3c(=O)[nH]c4ccccc43)CC2)cc1 (configuration not stated) | x | 11.2µM* | 10µM* | x | -20.3% | u | u | -27.6% | u | 7.8%
C[C@]12Cc3cn[nH]c3C[C@@H]1CC[C@@H]1[C@H]2CC[C@@]2(C)[C@H]1CC[C@]2(C)O | x | x | x | x | x | -11.4% | x | x | x | x
Cc1ccc(-c2nc(CN3C(=O)CN=C(c4ccccc4Cl)c4cc(Cl)ccc43)c(C)o2)cc1 | -7.2% | u | u | u | -44.3% | -9.1% | x | x | x | x
CC(C)c1ccc(N2C(=O)NC(=O)/C(=C\C=C\c3ccco3)C2=O)cc1 | u | 10µM* | 28.2µM* | u | 0.9% | u | 4.11µM* | 7.31µM* | 5.8µM* | 34.1%
Cc1nn(-c2ccccc2)c2c1P(=O)(O)/C(=C1\N(C)c3ccccc3C1(C)C)C=N2 | -25.3% | 1.1% | i | 6.0% | -38.1% | 0.2% | x | x | x | x
COc1ccc(-c2nn(-c3ccccc3)cc2C(=O)N2c3ccc(C)cc3C3CN(C)CCC32)cc1 (configuration not stated) | 5.6% | 10µM* | i | -7.1% | -42.0% | -26.1% | -6.6% | -25.3% | u | 7.8%
Cc1ccc(NC(=O)c2snnc2C)cc1Cl | -10.5% | 16.2% | i | u | -23.5% | 18.2% | x | x | x | x
C[C@]12CC[C@H]3[C@@H](CC[C@@]45O[C@H]4C(O)=C(C#N)C[C@]35C)[C@H]1CC[C@H]2O | x | x | i | x | x | -6.2% | x | x | x | x
COC(=O)C(NC(C)=O)(Nc1nc2c(C)cc(C)cc2s1)C(F)(F)F (configuration not stated) | u | -9.3% | i | u | -15.7% | -28.2% | x | x | x | x
CCCCn1c(N)c(C(=O)NCc2cccs2)c2nc3ccccc3nc21 | u | 10µM* | i | -91.8% | -81.7% | -30.1% | u | -25.1% | u | 6.1%
COc1ccc(-n2nnnc2C(c2ccccc2OC(F)(F)F)N2CCC(n3c(=O)[nH]c4ccccc43)CC2)cc1 (configuration not stated) | x | 11.2µM* | u | x | -6.0% | u | 5.8µM* | u | u | 65.8%
O=C(NC1CCCCC1)c1ccc(CSc2nc3ccncc3n2Cc2ccc(F)cc2)cc1 | -6.4% | 8.9% | u | u | 4.3% | u | x | x | x | x
CCC1(OC(=O)CN)C(=O)OCc2c1cc1n(c2=O)Cc2cc3ccccc3nc2-1 (configuration not stated) | u | 2.24µM* | x | 0.581µM* | -20.1% | 0.0095µM* | 1.16µM* | 0.581µM* | 2.31µM* | 9.1%
O=Cc1cn(Cc2cccc(F)c2)c2ccccc12 | -1.3% | u | i | 11.4% | -45.5% | u | x | x | x | x
CC(C)CC(=O)N(Cc1ccccc1)S(=O)(=O)c1ccc2c(c1)oc(=O)n2C | 7.1% | u | i | 19.1% | -28.8% | 4.5% | x | x | x | x
CC(C(=O)c1ccccc1)N(C)C (configuration not stated) | x | x | i | x | x | 10.3% | x | x | x | x
C=CCSc1nc2c(c(-c3ccsc3)c1C#N)CN(C)CC2 | -5.7% | -22.4% | i | -2.5% | -1.6% | -18.5% | x | x | x | x
O=Cc1cn(Cc2ccccc2F)c2ccccc12 | -12.8% | 0.891µM* | i | -18.0% | -27.6% | u | 0.461µM* | 1.03µM* | 0.1% | -6.0%
O=C(NC(O)C(Cl)(Cl)Cl)NC(O)C(Cl)(Cl)Cl (configuration not stated) | x | x | i | x | x | 5.6% | x | x | x | x
